Among the data in ChEMBL document CHEMBL1961873, “Compounds: GSK PKIS; Assays: Nanosyn kinase panel” (2012) are inhibition values, retold here.

In assay [1] the target is Sphingosine kinase 1 (Homo sapiens) (UniProt Q9NYA1). The settings on record: at 1 µM.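 Also: mean SPHK1 inhibition value reported from the GSK PKIS kinase panel screen.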
In assay [2] the target is T1, Sphingosine kinase 2 (Homo sapiens) (UniProt Q9NRA0).
T1 sequence (whole entry): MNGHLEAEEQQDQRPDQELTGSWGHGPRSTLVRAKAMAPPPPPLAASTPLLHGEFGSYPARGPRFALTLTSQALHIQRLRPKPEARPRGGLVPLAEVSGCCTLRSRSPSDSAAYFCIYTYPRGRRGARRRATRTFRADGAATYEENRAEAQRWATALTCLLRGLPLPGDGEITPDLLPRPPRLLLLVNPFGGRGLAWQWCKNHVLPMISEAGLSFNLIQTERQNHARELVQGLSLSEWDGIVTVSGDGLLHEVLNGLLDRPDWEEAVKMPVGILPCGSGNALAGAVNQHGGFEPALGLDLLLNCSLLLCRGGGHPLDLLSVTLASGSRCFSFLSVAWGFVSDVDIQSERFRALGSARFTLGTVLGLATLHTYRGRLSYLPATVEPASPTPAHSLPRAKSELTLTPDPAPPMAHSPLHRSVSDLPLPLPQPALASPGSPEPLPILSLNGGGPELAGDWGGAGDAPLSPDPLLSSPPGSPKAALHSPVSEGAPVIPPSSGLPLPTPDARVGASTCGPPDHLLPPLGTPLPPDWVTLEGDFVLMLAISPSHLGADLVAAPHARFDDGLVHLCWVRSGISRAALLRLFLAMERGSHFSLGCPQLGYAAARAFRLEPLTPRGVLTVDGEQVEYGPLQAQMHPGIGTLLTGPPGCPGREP
Conditions: at 0.1 µM.

For assay [3], the target named is T1, Sphingosine kinase 2 (Homo sapiens). Conditions: at 1 µM.
For assay [4], the target named is Casein kinase II subunit alpha (Homo sapiens) (UniProt P68400). Conditions: at 0.1 µM.
Assay [5] shares this target. The settings on record: at 1 µM.
Assay [6] deals with T2, Inhibitor of nuclear factor kappa-B kinase subunit alpha (Homo sapiens) (UniProt O15111).
T2 sequence (whole entry): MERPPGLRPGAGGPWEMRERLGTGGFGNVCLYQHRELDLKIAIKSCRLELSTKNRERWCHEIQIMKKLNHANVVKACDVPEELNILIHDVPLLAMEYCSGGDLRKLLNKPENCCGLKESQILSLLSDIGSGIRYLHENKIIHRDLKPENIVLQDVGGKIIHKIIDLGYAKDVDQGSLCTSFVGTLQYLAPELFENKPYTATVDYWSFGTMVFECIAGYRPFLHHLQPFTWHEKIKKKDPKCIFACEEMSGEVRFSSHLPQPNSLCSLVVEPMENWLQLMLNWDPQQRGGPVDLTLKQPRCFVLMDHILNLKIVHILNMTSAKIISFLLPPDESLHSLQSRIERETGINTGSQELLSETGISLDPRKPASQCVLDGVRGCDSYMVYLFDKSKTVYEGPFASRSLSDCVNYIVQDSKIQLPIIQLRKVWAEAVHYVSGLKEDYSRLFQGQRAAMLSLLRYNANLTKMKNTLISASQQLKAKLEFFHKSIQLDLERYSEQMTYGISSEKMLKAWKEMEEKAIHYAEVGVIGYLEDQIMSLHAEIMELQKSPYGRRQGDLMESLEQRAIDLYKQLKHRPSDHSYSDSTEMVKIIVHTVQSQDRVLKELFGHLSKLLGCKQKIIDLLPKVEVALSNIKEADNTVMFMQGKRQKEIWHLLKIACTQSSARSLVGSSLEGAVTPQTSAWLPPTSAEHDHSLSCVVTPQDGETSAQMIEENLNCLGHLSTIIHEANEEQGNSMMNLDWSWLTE
The settings on record: at 0.1 µM.

The target in assay [7] is T2, Inhibitor of nuclear factor kappa-B kinase subunit alpha (Homo sapiens). Conditions: at 1 µM.
For assay [8], the target named is T3, Inhibitor of nuclear factor kappa-B kinase subunit beta (Homo sapiens) (UniProt O14920).
T3 sequence (whole entry): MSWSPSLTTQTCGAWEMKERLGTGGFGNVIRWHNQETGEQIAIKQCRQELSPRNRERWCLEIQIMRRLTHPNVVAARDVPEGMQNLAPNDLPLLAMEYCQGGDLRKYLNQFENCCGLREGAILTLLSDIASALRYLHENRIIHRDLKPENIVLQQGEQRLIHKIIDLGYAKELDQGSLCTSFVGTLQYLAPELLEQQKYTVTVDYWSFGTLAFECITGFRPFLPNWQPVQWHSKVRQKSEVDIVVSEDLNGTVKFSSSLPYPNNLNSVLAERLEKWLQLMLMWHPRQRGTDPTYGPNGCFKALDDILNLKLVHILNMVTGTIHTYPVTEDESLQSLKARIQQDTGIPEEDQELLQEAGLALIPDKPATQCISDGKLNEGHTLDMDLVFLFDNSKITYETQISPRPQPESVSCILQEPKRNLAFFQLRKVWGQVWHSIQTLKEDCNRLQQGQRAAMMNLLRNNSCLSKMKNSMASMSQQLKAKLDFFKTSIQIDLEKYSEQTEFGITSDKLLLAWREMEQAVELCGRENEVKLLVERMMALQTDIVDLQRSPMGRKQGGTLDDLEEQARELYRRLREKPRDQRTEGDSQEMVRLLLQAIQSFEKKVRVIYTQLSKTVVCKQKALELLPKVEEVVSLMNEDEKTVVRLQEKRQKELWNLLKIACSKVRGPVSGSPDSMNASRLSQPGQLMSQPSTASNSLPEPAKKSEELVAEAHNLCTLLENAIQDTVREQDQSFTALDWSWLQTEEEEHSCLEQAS
The settings on record: at 0.1 µM.

Assay [9] has as its target T3, Inhibitor of nuclear factor kappa-B kinase subunit beta (Homo sapiens). The settings on record: at 1 µM.
For assay [10], the target named is T4, Inhibitor of nuclear factor kappa-B kinase subunit epsilon (Homo sapiens) (UniProt Q14164).
T4 sequence (whole entry): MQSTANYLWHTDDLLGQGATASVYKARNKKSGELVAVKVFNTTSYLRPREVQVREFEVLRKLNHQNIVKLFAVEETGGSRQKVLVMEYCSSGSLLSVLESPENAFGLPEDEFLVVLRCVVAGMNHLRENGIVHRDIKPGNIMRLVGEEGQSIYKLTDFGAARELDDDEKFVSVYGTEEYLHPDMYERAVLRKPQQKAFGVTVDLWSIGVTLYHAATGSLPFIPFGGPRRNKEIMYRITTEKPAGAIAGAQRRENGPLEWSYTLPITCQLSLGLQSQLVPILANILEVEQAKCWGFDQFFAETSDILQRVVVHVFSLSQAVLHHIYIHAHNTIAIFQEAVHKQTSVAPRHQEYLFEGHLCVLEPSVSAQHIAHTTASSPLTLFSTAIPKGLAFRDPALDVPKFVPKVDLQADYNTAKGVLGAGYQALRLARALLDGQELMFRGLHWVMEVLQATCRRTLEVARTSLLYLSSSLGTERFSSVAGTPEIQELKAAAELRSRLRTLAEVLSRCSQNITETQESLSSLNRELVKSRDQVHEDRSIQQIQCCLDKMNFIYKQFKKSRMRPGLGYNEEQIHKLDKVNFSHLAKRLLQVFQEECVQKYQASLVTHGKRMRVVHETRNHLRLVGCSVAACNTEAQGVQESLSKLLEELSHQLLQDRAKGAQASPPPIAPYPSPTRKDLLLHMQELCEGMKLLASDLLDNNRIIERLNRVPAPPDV
Conditions: at 0.1 µM.

For assay [11], the target named is T4, Inhibitor of nuclear factor kappa-B kinase subunit epsilon (Homo sapiens). The settings on record: at 1 µM.
The target in assay [12] is T5, Serine/threonine-protein kinase Nek1 (Homo sapiens) (UniProt Q96PY6).
T5 sequence (whole entry): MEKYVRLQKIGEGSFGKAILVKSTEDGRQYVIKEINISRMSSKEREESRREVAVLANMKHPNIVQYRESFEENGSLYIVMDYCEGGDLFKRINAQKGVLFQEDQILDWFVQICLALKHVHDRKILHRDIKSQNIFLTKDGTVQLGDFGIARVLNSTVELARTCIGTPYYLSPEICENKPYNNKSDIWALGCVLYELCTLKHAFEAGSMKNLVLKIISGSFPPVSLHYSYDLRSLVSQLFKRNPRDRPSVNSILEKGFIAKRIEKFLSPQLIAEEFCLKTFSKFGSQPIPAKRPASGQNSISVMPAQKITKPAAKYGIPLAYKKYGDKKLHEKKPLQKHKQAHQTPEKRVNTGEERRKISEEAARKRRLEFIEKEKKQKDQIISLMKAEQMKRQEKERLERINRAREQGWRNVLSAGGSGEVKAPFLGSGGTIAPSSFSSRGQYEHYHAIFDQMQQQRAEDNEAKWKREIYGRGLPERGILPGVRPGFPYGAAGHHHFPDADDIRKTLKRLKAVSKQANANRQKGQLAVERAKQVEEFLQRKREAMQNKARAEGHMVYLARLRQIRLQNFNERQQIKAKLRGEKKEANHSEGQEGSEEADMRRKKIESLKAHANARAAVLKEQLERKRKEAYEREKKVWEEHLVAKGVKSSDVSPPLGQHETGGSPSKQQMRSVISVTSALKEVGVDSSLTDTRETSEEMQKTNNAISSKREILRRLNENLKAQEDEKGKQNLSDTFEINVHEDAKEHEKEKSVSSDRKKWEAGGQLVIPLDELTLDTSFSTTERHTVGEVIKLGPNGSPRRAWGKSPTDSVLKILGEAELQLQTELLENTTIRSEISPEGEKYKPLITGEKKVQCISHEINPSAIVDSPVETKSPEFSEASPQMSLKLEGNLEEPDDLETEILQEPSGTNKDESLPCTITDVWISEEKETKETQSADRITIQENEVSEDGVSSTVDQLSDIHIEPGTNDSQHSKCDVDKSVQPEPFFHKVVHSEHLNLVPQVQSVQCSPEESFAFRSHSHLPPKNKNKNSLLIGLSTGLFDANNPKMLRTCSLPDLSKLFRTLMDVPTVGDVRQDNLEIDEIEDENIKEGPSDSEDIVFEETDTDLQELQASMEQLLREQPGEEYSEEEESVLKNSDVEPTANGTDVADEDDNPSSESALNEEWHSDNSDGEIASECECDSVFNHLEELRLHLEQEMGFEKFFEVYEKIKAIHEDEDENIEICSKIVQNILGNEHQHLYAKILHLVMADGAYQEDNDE
Conditions: at 0.1 µM.

Assay [13] concerns the target T5, Serine/threonine-protein kinase Nek1 (Homo sapiens). Conditions: at 1 µM.
The target in assay [14] is T6, Serine/threonine-protein kinase Nek2 (Homo sapiens) (UniProt P51955).
T6 sequence (whole entry): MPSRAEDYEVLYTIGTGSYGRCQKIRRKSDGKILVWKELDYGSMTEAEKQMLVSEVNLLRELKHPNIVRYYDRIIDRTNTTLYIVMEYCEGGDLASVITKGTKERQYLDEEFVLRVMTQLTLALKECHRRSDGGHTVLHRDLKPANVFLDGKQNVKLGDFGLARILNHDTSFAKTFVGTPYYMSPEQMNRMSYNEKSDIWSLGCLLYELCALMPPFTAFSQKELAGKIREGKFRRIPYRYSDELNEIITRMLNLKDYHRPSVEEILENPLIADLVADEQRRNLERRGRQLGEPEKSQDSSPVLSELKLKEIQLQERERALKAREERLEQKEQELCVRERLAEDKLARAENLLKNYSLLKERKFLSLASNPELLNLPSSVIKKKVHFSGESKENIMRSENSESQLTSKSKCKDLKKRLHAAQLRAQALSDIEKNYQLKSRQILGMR
Conditions: at 0.1 µM.

Assay [15] addresses T6, Serine/threonine-protein kinase Nek2 (Homo sapiens). The settings on record: at 1 µM.
Assay [16] addresses Serine/threonine-protein kinase Nek6 (Homo sapiens) (UniProt Q9HC98). Conditions: at 0.1 µM.
Assay [17] has the same target. The settings on record: at 1 µM.
The target in assay [18] is Serine/threonine-protein kinase Nek7 (Homo sapiens) (UniProt Q8TDX7). Conditions: at 0.1 µM.
For assay [19] the target is unchanged. The settings on record: at 1 µM.
Assay [20] deals with T7, Serine/threonine-protein kinase Nek9 (Homo sapiens) (UniProt Q8TD19).
T7 sequence (whole entry): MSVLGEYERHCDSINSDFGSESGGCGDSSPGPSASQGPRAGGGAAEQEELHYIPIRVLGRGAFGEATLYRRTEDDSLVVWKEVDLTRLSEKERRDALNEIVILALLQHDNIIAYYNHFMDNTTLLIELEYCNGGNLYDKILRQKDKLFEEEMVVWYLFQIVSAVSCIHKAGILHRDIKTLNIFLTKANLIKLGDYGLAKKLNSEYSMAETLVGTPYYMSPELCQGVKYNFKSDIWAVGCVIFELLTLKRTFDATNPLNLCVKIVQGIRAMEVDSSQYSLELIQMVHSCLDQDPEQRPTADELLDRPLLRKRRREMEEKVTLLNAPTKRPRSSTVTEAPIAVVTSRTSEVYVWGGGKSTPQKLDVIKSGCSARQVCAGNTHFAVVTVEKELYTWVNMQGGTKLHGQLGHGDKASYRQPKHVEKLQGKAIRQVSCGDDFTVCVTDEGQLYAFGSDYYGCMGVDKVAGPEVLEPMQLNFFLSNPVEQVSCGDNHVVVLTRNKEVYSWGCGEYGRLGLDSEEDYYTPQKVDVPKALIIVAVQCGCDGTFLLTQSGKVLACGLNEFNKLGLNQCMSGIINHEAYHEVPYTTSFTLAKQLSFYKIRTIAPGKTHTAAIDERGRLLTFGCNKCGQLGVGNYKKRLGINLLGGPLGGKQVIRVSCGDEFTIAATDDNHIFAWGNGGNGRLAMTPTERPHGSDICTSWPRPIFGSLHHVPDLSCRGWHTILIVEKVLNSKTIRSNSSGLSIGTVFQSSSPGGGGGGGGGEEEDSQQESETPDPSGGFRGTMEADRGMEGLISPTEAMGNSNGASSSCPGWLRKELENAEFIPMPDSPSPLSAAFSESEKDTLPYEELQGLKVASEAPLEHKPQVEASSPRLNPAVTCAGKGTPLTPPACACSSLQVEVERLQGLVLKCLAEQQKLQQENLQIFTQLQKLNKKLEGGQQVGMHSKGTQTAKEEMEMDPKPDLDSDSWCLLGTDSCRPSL
Conditions: at 0.1 µM.

Chain of Serine/threonine-protein kinase Nek6 (Homo sapiens) (Q9HC98 whole entry): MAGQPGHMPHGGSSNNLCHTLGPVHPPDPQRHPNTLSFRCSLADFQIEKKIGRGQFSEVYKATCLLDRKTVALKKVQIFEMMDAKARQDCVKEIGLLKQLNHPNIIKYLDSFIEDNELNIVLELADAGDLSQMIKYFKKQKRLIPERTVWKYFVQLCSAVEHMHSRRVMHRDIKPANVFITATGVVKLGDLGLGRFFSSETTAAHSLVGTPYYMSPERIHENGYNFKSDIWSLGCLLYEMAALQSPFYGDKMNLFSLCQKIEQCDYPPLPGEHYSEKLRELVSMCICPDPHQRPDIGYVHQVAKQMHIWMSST
Chain of Casein kinase II subunit alpha (Homo sapiens) (P68400 whole entry, looked up): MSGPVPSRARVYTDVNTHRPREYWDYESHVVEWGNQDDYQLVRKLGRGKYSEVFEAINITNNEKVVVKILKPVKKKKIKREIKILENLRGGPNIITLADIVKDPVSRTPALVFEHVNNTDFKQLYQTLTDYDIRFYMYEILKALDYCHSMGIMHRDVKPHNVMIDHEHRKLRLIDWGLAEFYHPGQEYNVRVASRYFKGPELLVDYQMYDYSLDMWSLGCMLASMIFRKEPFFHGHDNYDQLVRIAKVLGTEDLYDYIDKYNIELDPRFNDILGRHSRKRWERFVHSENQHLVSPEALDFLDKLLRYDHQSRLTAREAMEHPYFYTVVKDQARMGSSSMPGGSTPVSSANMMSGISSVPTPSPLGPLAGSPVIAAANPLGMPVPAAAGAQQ
Chain of Serine/threonine-protein kinase Nek7 (Homo sapiens) (Q8TDX7 whole entry, looked up): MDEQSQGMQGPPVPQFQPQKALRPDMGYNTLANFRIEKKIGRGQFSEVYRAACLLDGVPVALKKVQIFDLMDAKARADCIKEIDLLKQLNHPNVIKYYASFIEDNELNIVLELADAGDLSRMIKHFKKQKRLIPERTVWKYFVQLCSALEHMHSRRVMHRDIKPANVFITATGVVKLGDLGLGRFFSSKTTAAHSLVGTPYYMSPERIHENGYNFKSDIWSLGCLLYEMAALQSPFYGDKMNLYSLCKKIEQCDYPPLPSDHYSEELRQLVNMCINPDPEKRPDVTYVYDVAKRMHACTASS
Chain of Sphingosine kinase 1 (Homo sapiens) (Q9NYA1 whole entry): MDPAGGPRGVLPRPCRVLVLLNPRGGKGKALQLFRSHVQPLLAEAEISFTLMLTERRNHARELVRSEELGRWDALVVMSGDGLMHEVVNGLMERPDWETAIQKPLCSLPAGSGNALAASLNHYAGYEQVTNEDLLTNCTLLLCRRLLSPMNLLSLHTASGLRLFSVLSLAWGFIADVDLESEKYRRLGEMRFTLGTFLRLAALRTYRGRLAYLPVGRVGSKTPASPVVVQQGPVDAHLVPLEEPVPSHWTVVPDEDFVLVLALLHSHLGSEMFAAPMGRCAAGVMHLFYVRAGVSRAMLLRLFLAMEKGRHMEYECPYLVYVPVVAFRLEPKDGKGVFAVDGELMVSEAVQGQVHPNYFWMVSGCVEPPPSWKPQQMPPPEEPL

As for `CNC(=O)c1cccc(C#Cc2cncnc2Nc2ccc(OCc3cccc(F)c3)c(Cl)c2)c1`, the inhibition (in general, the drop in the measured response relative to a control, in per cent) was 2.62% in assay [1]; 0.55% in [2]; -7.19% in assay [3]; 2.99% in assay [4]; 10.1% in [5]; -3.42% in assay [6]. The inhibition is -9.45% in [7]; 0.53% in assay [8]; -0.35% in [9]; 4.53% in assay [10]; 1.01% in assay [11]; -0.52% in assay [12]. Further, the inhibition is -1.06% in [13]; 0.09% in assay [14]; -0.96% in [15]; 1.08% in [16]; 1.68% in [17]; 0.01% in [18]. Moreover, the inhibition turned out to be 0.48% in assay [19] and 0.64% in assay [20].
